# Screening results from PubChem.
# uPA generation = qHTS for Inhibitors of Cell Surface uPA Generation; cell surface uPA generation assay, qHTS; Potency, µM (top dose mostly 38.3 µM), for the others: top-dose activity change, negative = inhibition, usual class: inhibitors; 330,000 compounds, 0.31% hits; AID 540303, 2011; active = well fitted inhibition curve with a large enough effect; inconclusive = small, poorly fitted or top-dose-only effect; inactive = no such curve, though single readings can be large or run the other way; tested in mouse RAW 264.7 cells; note: % is set by controls: 0 for no effect and ±100 for the full control effect; nearly all actives have a fitted effect of over 55% in size
# NPC1 prom act = qHTS Assay for NPC1 Promoter Activators; Potency, µM (titrated, usually from 9.22 µM), inactives show top-dose activation, actives largely listed as activators; Huh7 NPC1 promoter luciferase reporter, 24 h; 320,000 compounds, 2.4% hits; note: % of control where 0% means no effect; nearly all actives have a fitted effect of over 60% in size
#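 Huh7 reporter cells (NPC1 promoter driving luciferase) are dosed with compound for 24 h at 37 °C, 5% CO2; luciferase detection reagent is then added and luminescence measured after 10 min at ambient temperature.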
# Rab9 promoter act = qHTS Assay for Rab9 Promoter Activators; Huh7 Rab9 promoter-luciferase reporter, luminescence, 24 h; Potency, µM (titrated, usually from 9.22 µM), for inactives: at the top dose activation, negative = inhibition, hits mostly activators; 320,000 compounds, 2.8% hits; note: % of control where 0% means no effect; nearly all actives have a fitted effect of over 60% in size
#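 Luciferase signal after 10 min detection reagent at ambient indicates Rab9 promoter upregulation; stably transfected Huh7 cells were treated 24 h with compound in DMSO at 37 °C, 5% CO2.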
# SMN2 splice enh = qHTS Assay for Enhancers of SMN2 Splice Variant Expression. HEK293 SMN2-luciferase splicing reporter, luminescence, 30-36 h. Potency, µM (top dose mostly 46.1 µM), for the others: at the highest dose activity change, positive = activation, usual class: activators. 210,000 compounds, 2.8% hits. AID 1458, 2008; note: % of control where 0% means no effect; nearly all actives have a fitted effect of over 55% in size
#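 HEK293 cells carry an SMN2 minigene-luciferase reporter in which exon 7 inclusion puts luciferase in frame. Cells were seeded at 2000 cells/well, attached for 10-12 hours, then exposed to compounds for 30-36 hours at 37C before ONE-Glo luminescence.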
# FLuc counter = qHTS profiling assay for firefly luciferase inhibitor/activator using purifed enzyme and Km concentrations of substrates (counterscreen for miR-21 project); AID 588342, 2011; purified FLuc, Km substrates, luminescence inhibition; Luciferin 4-monooxygenase (Photinus pyralis), P08659; Potency, µM (highest dose often 57.5 µM), inactives show top-dose activity change, negative = inhibition, most hits filed as inhibitors; 360,000 compounds, 6.9% hits;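 note: plate controls were vehicle for no effect and reference inhibitor for full effect; nearly all actives have a fitted effect of over 55% in size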
# Target sequence (P08659 whole entry, looked up): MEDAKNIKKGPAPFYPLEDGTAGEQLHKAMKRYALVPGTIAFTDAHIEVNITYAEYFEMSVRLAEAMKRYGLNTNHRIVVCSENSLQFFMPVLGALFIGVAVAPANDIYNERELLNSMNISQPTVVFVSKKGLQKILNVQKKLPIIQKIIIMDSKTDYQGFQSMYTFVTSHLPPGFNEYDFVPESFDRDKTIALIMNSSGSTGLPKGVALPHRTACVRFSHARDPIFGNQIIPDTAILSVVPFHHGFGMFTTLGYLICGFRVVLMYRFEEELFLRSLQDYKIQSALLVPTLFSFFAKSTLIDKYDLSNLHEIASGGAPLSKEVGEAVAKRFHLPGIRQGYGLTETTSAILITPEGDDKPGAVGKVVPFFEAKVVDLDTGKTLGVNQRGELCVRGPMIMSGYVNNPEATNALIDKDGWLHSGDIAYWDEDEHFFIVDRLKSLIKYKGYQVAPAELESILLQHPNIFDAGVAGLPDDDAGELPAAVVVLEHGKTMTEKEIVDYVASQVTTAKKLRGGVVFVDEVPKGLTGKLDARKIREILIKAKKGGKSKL
#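 Purified P. pyralis luciferase (10nM final) with 10uM D-luciferin and 10uM ATP (Km levels) in 50mM Tris acetate pH 7.5, 10mM Mg acetate, 0.01% Tween-20, 0.05% BSA; qHTS 6-point titration, ~60 µM downward; luminescence read.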
# ELG1 genotoxic = qHTS screen for small molecules that induce genotoxicity in human embryonic kidney (HEK293T) cells expressing luciferase-tagged ELG1; HEK293T ELG1-luciferase reporter, luminescence, 16 h; Potency, µM (highest dose often 46 µM), inactives show at the top dose activity change, positive = activation, usual class: activators; 330,000 compounds, 1.3% hits; note: % of control where 0% means no effect; nearly all actives have a fitted effect of over 60% in size
#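 Luminescence read-out: rising ELG1-luciferase signal, reflecting elevated ELG1 protein under genetic stress, flags genotoxic compounds. Cells were treated for 16 hr at 37 °C before ONE-Glo detection.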
# An asterisk follows results filed as active; u = inconclusive; x = no result given; [ ] = remark or other dose. Only some compounds are listed: those with a hit (about 7.3% of all), similar ones and a draw of the others. Unless noted, calls come from the whole dose curve; as a rule, active = well fitted curve in the direction sought with a large enough effect; inconclusive = small, poorly fitted or top-dose-only effect, or another doubt; inactive = no such curve, though single readings can be large; an effect the other way counts as inactive or inconclusive. Potency is the fitted concentration of half-maximal effect.
SMILES,uPA generation,NPC1 prom act,Rab9 promoter act,SMN2 splice enh,FLuc counter,ELG1 genotoxic
Cc1ccc(CNC(=O)Nc2ccccc2)cc1,-4%,u,2.5µM*,16µM*,12µM*,9.2µM*
Fc1ccc(N/N=C/c2ccncc2)c(F)c1,2%,u,u,u,u,u
CN(C)C(=O)c1ccc(NC(=O)COC(=O)/C=C/c2cccs2)cc1,-15%,4%,0%,x,2%,-2%
CCCCC(=O)Nc1ccc(NC(=O)c2ccc3c(c2)OCO3)cc1OC,-2%,15%,0%,29%,11µM*,13%
CCc1ccc(NC(=O)CN2CCc3ccccc3C2)cc1,3%,6%,12%,-16%,24µM*,u
Brc1cc2c(cc1COc1ccc(-c3nn[nH]n3)cc1)OCO2,3%,6%,18%,15%,u,14%
COc1ccc(-c2noc(-c3cc(-c4ccc(F)cc4)n[nH]3)n2)cc1,x,x,x,x,4%,x
Cc1cc(C(=O)COC(=O)C2=COCCO2)c(C)n1-c1ccccc1,-12%,x,x,x,x,0.26µM*
O=C(Nc1cccn(Cc2cccc(F)c2)c1=O)NC1CCCCC1,-13%,0%,0%,-19%,u,-2%
COc1cccc(C(=O)Nc2cccc(NC(=O)c3cccs3)c2)c1,u,1%,0%,x,21µM*,-2%
CN1CCN(C(=O)Cn2ncc3c4ccccc4n(Cc4ccc(Cl)cc4)c3c2=O)CC1,x,x,x,-20%,3%,x
O=C1CCCC(O)=C1C=Nc1ccc2c(c1)oc1ccccc12,-3%,25%,u,u,2.1µM*,0%
Cc1ccc(S(=O)(=O)c2cnc(SCC(=O)Nc3ccc4c(c3)OCCO4)[nH]c2=O)cc1C,x,x,x,-3%,11µM*,x
Cc1ccc2oc(-c3cccc(N)c3)nc2c1,-13%,1µM*,0.63µM*,x,0.76µM*,2.3µM*
COc1ccc(-c2csc(-n3ncc(-c4cccs4)c3N)n2)cc1,2%,-6%,6%,-6%,4.3µM*,1%
COc1ccc(CNS(=O)(=O)c2ccc(N3CCCCS3(=O)=O)cc2)cc1,x,x,x,x,-7%,x
O=C(CSc1nc(=O)[nH]c2c1CCCC2)NCc1ccc(F)cc1,x,x,x,x,-1%,x
O=C(O)Cc1ccc(NC(=O)COc2ccc3ccccc3c2)cc1,-4%,-4%,6%,x,19µM*,9%
C/C(=N\NC(=O)COc1ccc(C(C)(C)C)cc1)c1cc2ccccc2o1,-15%,2.8µM*,3.5µM*,18µM*,0.3µM*,17%
O=C(Nc1ccccc1N1CCOCC1)c1ccc2c(c1)OCO2,2%,-2%,-6%,-3%,u,0%
Cn1c(/C=C/c2ccc(Cl)cc2)c([N+](=O)[O-])c(=O)n(C)c1=O,5.6µM*,-5%,-20%,x,-2%,-3%
CCOC(=O)c1c(C)[nH]c(C)c1S(=O)(=O)N(C)CC(=O)N1CCN(c2ccccc2OC)CC1,x,x,x,x,8%,x
Cc1ccc2c(c1)CCCN2C(=O)c1ccc2c(c1)OCO2,x,-2%,3%,-7%,-1%,-2%
Cc1cc2nc(-c3ccc(SCC(=O)N4CCN(C(=O)c5ccco5)CC4)nc3)[nH]c2cc1C,u,3.5µM*,3.5µM*,7.9µM*,0.48µM*,-5%
CCNc1nc(NCC)nc(N/N=C/c2cc(OC)c(OC)c(OC)c2)n1,-21%,-4%,0%,x,u,-6%
SMILES,uPA generation,NPC1 prom act,Rab9 promoter act,SMN2 splice enh,FLuc counter,ELG1 genotoxic
COc1ccccc1-c1noc(-c2cccnc2)n1,-3%,22%,14%,1%,u,21µM*
COCc1cc(C)n(CC(=O)Nc2ccc(NC(C)=O)cc2)c(=O)c1C#N,x,x,x,7%,-4%,x
C#CC(C)(C)NS(=O)(=O)c1cc(-c2nnc(Nc3ccc(C)cc3)c3ccccc23)ccc1C,x,x,x,9%,2.7µM*,x
O=C(NCc1ccccc1)C(=O)NCC(c1cccs1)S(=O)(=O)c1ccccc1 (stereo not given),x,x,x,x,2%,x
Cc1ccc(-c2cccc(OC(=O)c3ccccc3F)c2)cc1,-23%,-8%,7%,17%,5.4µM*,8%
CCOc1ccc(-c2cn(-c3ccc(OC)cc3)c(SCC(=O)Nc3ccccc3Cl)n2)cc1,x,x,x,x,2%,x
O=C(NC(=O)c1ccccc1F)OCc1ccc(Cl)cc1Cl,2%,8%,13%,x,12µM*,2%
COC(=O)c1sc(NC(=S)NC(=O)c2cccc(Br)c2)nc1C,0%,-4%,3%,x,13µM*,14%
Cc1cc(C)c(-c2csc(NC(=O)C3=COCCO3)n2)c(C)c1,-7%,-2%,-5%,x,-1%,u
O=C(NC1CC1)c1cccc(NC(=O)c2cn3ccccc3n2)c1,-6%,u,3.2µM*,x,x,12%
O=C(Nc1ccccc1)c1ccc2c(c1)OCCO2,-9%,0.71µM*,1.6µM*,18µM*,4.3µM*,u
O=C(Oc1ccc(/C=N/NC(=O)c2ccccn2)cc1)c1cccc(Br)c1,4%,4µM*,3.5µM*,x,-6%,16µM*
COc1ccc(/C=N/n2c(SC)nnc2-c2ccccc2)c(OC)c1OC,-15%,-33%,-14%,14µM*,-5%,3%
O=C1CCN(Cc2ccccc2)CCN1CCSc1ccccc1,-8%,u,4.5µM*,x,13µM*,u
O=C(Cn1c(=O)ccc2cc(S(=O)(=O)N3CCCC3)ccc21)NCc1ccc(F)cc1,x,x,x,x,-1%,x
CC(=O)OC(C)C,x,x,x,-6%,x,x
COc1ccc(/C=N/N(C)c2cc(=O)n(C)c(=O)[nH]2)cc1OC,-3%,0%,5%,10%,17µM*,u
CC(C)C[C@H](NC(=O)[C@H](CCC(N)=O)NC(=O)[C@H](CCCCN)NC(=O)[C@H](CCC(N)=O)NC(=O)[C@@H](N)CCC(=O)O)C(=O)N[C@@H](CCC(N)=O)C(=O)O,x,x,x,3%,x,x
CCOc1cc(/C=C2\SC(=S)N(NS(=O)(=O)c3ccccc3)C2=O)ccc1O,-7%,-3%,1%[1.84 µM],x,u,-1%
Cc1ccc(Cc2c(C)nn(-c3nc(C)c(C(=O)N4CCCCC4C)s3)c2C)cc1 (stereo not given),x,x,x,x,-19%,x
O=C(c1cc(-c2ccc(Cl)cc2Cl)on1)N1CCN(C(=O)c2ccco2)CC1,3%,2%,3%,-33%,30µM*,0%
O=C(CCc1nc2ccccc2s1)N1CCN(S(=O)(=O)c2cccs2)CC1,-1%,13%,2%,-9%,-13%,-8%
CCCCC/C=C\C/C=C\CCCCCCCC(=O)NCCc1ccc(O)c(O)c1,x,x,x,6%,x,x
COc1cc2ccccc2cc1C(=O)Nc1nnc(-c2ccncc2)o1,4%,1%,-3%,x,-5%,-7%
